Assay results as given in the supplement of paper PMC7556523.
Unmarked numbers belong to inactive results.

Tested on: Sporothrix schenckii ATCC 32286
Test: growth inhibition relative to untreated control; higher = more growth inhibition (more antifungal activity), active = 80 or more; extreme values may be limits of the assay
Conditions: 1 µM; 48 h
Procedure, shortened: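 Before testing, the reference isolates were kept in brain heart infusion broth with 2% glucose at 36°C for 7 days to give yeast-form cells. These cells, at 1 x 10^5 CFU/ml, received library compounds at a final 1 μM and were held 48 h at 35°C in 5% CO2. Growth was checked by eye under an inverted light microscope and quantified spectrophotometrically in quadruplicate, and the value is percent growth inhibition versus untreated cells.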

SMILES | growth inhibition
CN(C)CCNC(=O)N1CCCN(c2ncnc3cc(-c4ccccc4)sc23)CC1 | 13.2%
c1coc(CNc2nc(N3CCCCC3)nc3ccccc23)c1 | 13.5%
CN(C(=O)c1cc2c(-c3cncnc3)cccc2[nH]1)c1ccccc1 | 3.25%
Cc1cc(C(=O)Nc2cnn(Cc3ccc(Cl)cc3Cl)c2)no1 | 12%
Cc1ccc(-c2cc(C(=O)Nc3cccnc3)c3cc(Br)ccc3n2)cc1 | 0%
Clc1ccc(-n2cc(COc3ccnc4ccccc34)nn2)cc1 | 10%
COc1ccc(-c2nnc3ccc(-c4cccc(C(C)C)c4)cn23)cc1OC | 16.8%
Cc1nc2ccccn2c1C(=O)NCc1ccc(Cl)cc1 | 16%
COc1ccc(C2(C(=O)Nc3ccc(Br)cc3)CCCC2)cc1 | 13%
O=C(Nc1ccccc1)c1ccc(-c2cc3ccncc3cc2OC2CCNCC2)s1 | 11%
N=C(N)c1ccc(OCCCCCOc2ccc(C(=N)N)cc2)cc1 | 72%
COc1ccc2nc(C)cc(OCC(=O)Nc3ccccc3OC)c2c1 | 0.75%
O=C(Nc1ccccc1-c1nc2c(C(=O)O)cccc2o1)c1ccccc1 | 0%
O=C(NC1CC1)c1ccc(CSCc2ccccc2Cl)o1 | 2%
O=C1Nc2ccc(Br)cc2C12NCCc1c2[nH]c2ccccc12 (configuration not stated) | 4.75%
CCOc1ccc2cc(-c3nn(C(C)(C)C)c(N)c3C(N)=O)cnc2c1 | 2.5%
CC1=Nc2ccc(Cl)cc2C(O)(c2ccc(C)cc2)N1CCN1CCCCC1 (configuration not stated) | 1.25%
